Assay results from the supplement of paper PMC13380429.

Test system: Vero E6 infected with SARS-CoV-2
Test: morphology score (similarity to uninfected cells); higher = more like uninfected cells
Conditions: 24 h

Row | SMILES | morphology score
1 | CCCCCn1cc(C(=O)NC23CC4CC(CC(C4)C2)C3)c(=O)c2cc(-c3ccccc3)ccc21 (10 µM) | 0.119
2 | O=C(NNc1nc2cc(F)ccc2n2cccc12)c1cnccn1 (10 µM) | 0.0623
3 | CCOC(=O)C1=C(COCCN)NC(C)=C(C(=O)OC)C1c1ccccc1Cl (stereo not drawn) [amlodipine] (10 µM) | 0.697
4 | CCCN(C/C=C/I)[C@H]1CCc2ccc(O)cc2C1 [7-hydroxy-PIPAT] (10 µM) | -0.0984
5 | CCN(CC)CCN[C@@H](C(=O)OCCC(C)C)c1ccccc1 [camylofine-chlorhydrate] (10 µM) | 0.18
6 | Cc1oc(-c2ccccc2)nc1CCC(=O)c1ccc(CC2SC(=O)NC2=O)cc1 (stereo not drawn) [darglitazone] (10 µM) | 0.276
7 | COc1ccc(Cc2cnc(N)nc2N)cc1OC [diaveridine] (10 µM) | 0.191
8 | Nc1nc(N)c2nc(-c3ccccc3)c(N)nc2n1 [triamterene] (0.833333 µM) | -0.174
9 | CCN1C(=O)NC(c2ccccc2)C1=O (stereo not drawn) [ethotoin] (10 µM) | 0.221
10 | CC(=O)[C@@]12O[C@](C)(c3ccccc3)O[C@@H]1C[C@H]1[C@@H]3CCC4=CC(=O)CC[C@]4(C)[C@H]3CC[C@@]12C [algestone-acetophenide] (10 µM) | 0.363
11 | CC(O)(CS(=O)(=O)c1ccc(F)cc1)C(=O)Nc1ccc(C#N)c(C(F)(F)F)c1 (stereo not drawn) [bicalutamide] (10 µM) | -0.00454
12 | CCCN1CCCC[C@H]1C(=O)Nc1c(C)cccc1C [ropivacaine] (10 µM) | 0.0192
13 | CN1CC[C@@]2(C)c3cc(O)ccc3N(C)[C@@H]12 [eseroline-(-)] (10 µM) | 0.137
